# Measurements: PubChem BioAssay
# Assay: small-molecule microarray binders of probe aWnt5a, primary screen, biochemical, biotinylated probe, 635/667 nm fluorescence (AID 1113);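 note: score merges 667 nm fluorescence intensity with signal-to-noise per printed feature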
# Conditions: higher = more signal
row,Compound,composite z-score
1,COCCCNC(=O)[C@@]1(Sc2ccc(C)cc2)CC(=O)N(C2CCCCC2)[C@@H]1c1ccc(CO)cc1I,-0.0853
2,[N-]=[N+]=NCc1ccccc1C[C@]1(C(=O)O)COC(c2ccc(OCCCO)cc2)=N1,-0.15
3,COC(=O)[C@@]1(Cc2ccc(OC)cc2)[C@H]2c3cc(C(=O)N(C)C)n(Cc4ccsc4Br)c3C[C@H]2CN1C(=O)c1ccccc1,0.281
4,CCCCC(=C=CC[C@@H](O)c1ccc(OCCO)cc1)C[C@@H](O)c1ccccn1,-0.0685
5,O=C1NC(=O)C2C1C=CC(C(O)c1cccc(O)c1)N2Nc1ccc(Cl)cc1Cl (centres undefined),-0.104
6,[N-]=[N+]=NCc1ccccc1C[C@]1(C(=O)NCc2ccccc2)N=C(c2ccc(OCCCO)cc2)O[C@H]1c1ccccc1CN=[N+]=[N-],0.0474
7,O=C1O[C@H](c2ccccc2)[C@H](c2ccccc2)N2[C@H]1[C@@H](C(=O)N1CCN(c3ncccn3)CC1)[C@]1(C(=O)Nc3ccccc31)[C@H]2c1ccc(O)cc1,-0.0643
8,COC(=O)[C@@]1(Cc2ccc(F)cc2)[C@H]2c3cc(C(=O)N4CCCC4)n(CCO)c3C[C@H]2CN1C(=O)c1ccccc1,0.229
9,O=C1NC(=O)C2C1C=CC(C(O)c1ccc(F)cc1)N2Nc1ccccn1 (centres undefined),-0.124
10,CC[C@H](C)C(=O)O[C@H]1CC[C@]2(C)C3=C(CCC2C1(C)C)[C@]1(C)CC[C@H]([C@H](C)CCCC(C)C)[C@@]1(C)CC3 (some centres undefined),-0.0462
11,CCCC[C@H]1OB(O)C[C@H]2C1=C(COC)C[C@H]1C(=O)C=CC(=O)[C@H]12,-0.101
12,CCCCCCCCCCC(O)C1C=CC2C(=O)N(C)C(=O)C2N1N1CCCCC1 (centres undefined),-0.196
13,C=CC[C@]1(C(=O)NCCCOC)N=C(c2ccc(OCCCO)cc2)O[C@H]1c1ccccc1,0.108
14,CC1CC/C=C\[C@H]2OC34C=CCN(c5ccc(Cl)cc5)C(=O)[C@H]3N(CCCO)C(=O)[C@]4(C)C2C(=O)O1 (some centres undefined),-0.124
15,C=C(CC1([C@@H](NP(=O)(c2ccccc2)c2ccccc2)[C@H]2C[C@@H]2CCN(C(=O)OCC)S(=O)(=O)c2ccc(C)cc2)CC1)c1ccccc1,0.0267
16,COCC1=C([C@H](O)CCc2ccccc2)[C@H](CO)n2c(=O)n(-c3ccccc3)c(=O)n2C1,-0.175
17,COC(=O)c1ccc([C@H](NC(=O)c2ccccc2)[C@]2(C)C[C@H]2C2CCCCC2)cc1,0.0805
18,COCCOC(=O)N1C(=O)[C@@]2(c3cc(C#CC4=CCCCC4)ccc31)[C@H](c1ccccc1OCCO)N1[C@H](c3ccccc3)[C@H](c3ccccc3)OC(=O)[C@H]1[C@@H]2C(N)=O,-0.0758
19,C=CCC(OC(C)=O)[C@@H]1[C@@H](N(Cc2cc3ccccc3o2)C(=O)Cc2ccc(OC)cc2)c2cc(OCCCO)ccc2N1C(=O)Cc1ccc2ccccc2c1 (some centres undefined),-0.0704
20,COc1ccc([Si](C)(C)[C@H]2[C@H](CCO)O[C@@]3(C(=O)N(Cc4ccccc4)c4ccc(N(C=O)c5ccccc5)cc43)[C@@H]2C)cc1,-0.0512
21,CC(C)CNC(=O)[C@@H]1c2ccccc2C(=O)N(Cc2ccccc2Cl)[C@H]1c1ccc(CO)cc1,-0.244
22,CCCCNC(=O)c1ccc(C#C[Si](C)(C)C)c(OC(C)=O)c1,-0.191
23,COc1cc2c(cc1O)C(c1ccc(CN3CCCC3)cc1)N(Cc1cccc(OC(F)(F)F)c1)CC2 (centres undefined),-0.203
24,C=CCOC(=O)[C@H]1[C@@H]2C(=O)O[C@@H](c3ccccc3)[C@@H](c3ccccc3)N2[C@@H](c2ccc(OCCOC(=O)[C@H]3C[C@H]4C(=O)NCC(=O)N4[C@H]3c3ccc(O)cc3)cc2)[C@]12C(=O)Nc1ccc(I)cc12,-0.1
25,NC(=O)N1C(=O)C2C(C1=O)C1C=C(CCCO)C2C(c2ccc(CN3CCCC3)cc2)N1Cc1cccc(OC(F)(F)F)c1 (centres undefined),-0.104
26,C=C(CCCC)C(=O)CC[C@H](OC(C)=O)c1ccccc1OCCO,-0.0182
27,C=CCC(OC(C)=O)[C@@H]1[C@@H](N(Cc2cccc3ccccc23)C(=O)c2ccc(-c3ccccc3)cc2)c2cc(OCCCO)ccc2N1C(=O)c1ccc2ccccc2n1 (some centres undefined),-0.0685
28,COC(=O)[C@@]1(Cc2ccccc2)[C@@H]2[C@@H](CC(=O)[C@H]2CC(=O)C(=O)N(C)C)CN1C(=O)c1ccccc1,0.0078
29,COCCOC(=O)N1C(=O)[C@@]2(c3cc(C#Cc4ccc(OC)cc4)ccc31)[C@H](C(=O)Nc1nc3ccccc3s1)[C@H]1C(=O)O[C@H](c3ccccc3)[C@H](c3ccccc3)N1[C@@H]2c1ccccc1OCCO,-0.299
